PubChem BioAssay (NCATS)
Results filed as inconclusive are left out. The source made the active and inactive calls. Unless noted, calls come from the whole dose curve; as a rule, active = well fitted curve in the direction sought with a large enough effect; inconclusive = small, poorly fitted or top-dose-only effect, or another doubt; inactive = no such curve, though single readings can be large; an effect the other way counts as inactive or inconclusive.

Assays:
[1] = target: Lysosomal acid glucosylceramidase (Homo sapiens) (UniProt P04062); assay: Glucocerebrosidase-p2 (AID 348; in the data active = potency below about 10 µM; note: potency is the fitted concentration of half-maximal effect); details: purified GBA, blue fluorogenic substrate, 40 min
In short: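 Normal human glucocerebrosidase (0.2 nM) with blue fluorogenic substrate (80 uM final) in citrate/phosphate pH 5.9 with 10mM sodium taurocholate, 0.01% tween-20; 40 min RT, NaOH/glycine stop; fluorescence Ex 365/Em 440; AC50 from a titration from 0.6 nM upwards.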

[2] = AP1 Signaling Pathway (AID 357; active = well fitted curve in either direction with a large enough effect, not every such curve was filed as active;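 note: ME-180 reporter cells stimulated with EGF at its EC50 level; % is set by controls: 0 for no effect and ±100 for the full control effect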); details: ME-180 AP-1-bla reporter, EGF-induced, beta-lactamase ratio, 5 h; at 7.69 µM (top of the series) unless noted
In short: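 Read-out was the 460nm/530nm emission ratio (excitation 405nm) after CCF4 loading for 2.5 hours at room temperature. Cells carried an AP-1-driven beta-lactamase reporter, were stimulated with EC50 EGF plus compound for 5 hours, and AC50 values came from titrations.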

[3] = target: Cytochrome P450 1A2 (Homo sapiens) (UniProt P05177); assay: p450-cyp1a2 (AID 410; calls by dose curve; note: potency is the fitted concentration of half-maximal effect); details: recombinant CYP1A2, luciferin-ME demethylation, luminescence; series mostly up to 57 µM
In short: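 O-Demethylation of luciferin 6' methyl ether by human CYP1A2 is monitored as luciferase luminescence. Substrate sits at Km (100uM); enzyme is 20nM. Values are scaled to 57 uM furafylline as maximal inhibition.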

[4] = NFAT Signaling Pathway (AID 444; active = well fitted curve in either direction with a large enough effect, not every such curve was filed as active;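 note: carbachol stimulus at about its EC50 of 1 µM final; % is set by controls: 0 for no effect and ±100 for the full control effect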); details: Jurkat NFAT-bla M1, carbachol, beta-lactamase ratio, 5 h; at 7.69 µM (top of the series) unless noted
In short: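 Read-out: CCF4 FRET ratio (460 nm/530 nm) after 1 h RT dye loading, used for %activity and AC50 from titration series. Cells: Jurkat NFAT-β-lactamase/M1 line, treated with compound plus 1 uM carbachol for 5 h, 37 °C.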

[5] = Stat Signaling Pathway (AID 446; active = well fitted curve in either direction with a large enough effect, not every such curve was filed as active;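 note: ME-180 cervical cancer cells given 40 pM IL-6 alongside compound; SIE-controlled beta-lactamase reporter measured as 460/530 nm FRET emission ratio; % is set by controls: 0 for no effect and ±100 for the full control effect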); details: ME-180 (cervical carcinoma) SIE beta-lactamase reporter, IL-6 stimulated, 5 h; at 7.69 µM (top of the series) unless noted
In short: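 Overnight-plated ME-180 cells bearing a STAT Inducible Element beta-lactamase reporter; 5 h co-exposure to compound and 40 pM IL-6; values normalized to 300 pM IL-6 and 125 nM JAK inhibitor controls.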

[6] = target: Glucocorticoid receptor (Homo sapiens) (UniProt P04150); assay: GR-GFP Redistribution (AID 450;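 active = compounds whose dose series gives a full or clear partial fitted curve of increased nuclear translocation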; note: potency is the fitted concentration of half-maximal effect); details: U2OS GR-GFP nuclear translocation, laser cytometry, 2 h
[7] = target: Glucocorticoid receptor (Homo sapiens) (UniProt P04150); assay: GR-EFC Redistribution (AID 451; calls by dose curve; note: potency is the fitted concentration of half-maximal effect); details: CHO-K1 GR-EFC translocation, beta-gal luminescence, 2 h
In short: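 Translocation of GR-ED fusion to nuclear EA restores b-gal, read by luminescence after 1 h room-temperature detection. Engineered CHO-K1 biosensor cells, 1,000/well, exposed 2 h at 37 C to titrations up to 46 uM final.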

[8] = target: Mitogen-activated protein kinase 10 (Mus musculus) (UniProt Q61831); assay: JNK3 AlphaScreen Assay (AID 530; active = well fitted curve in either direction with a large enough effect, not every such curve was filed as active;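 note: kinase came from lysate of stimulated human HepG2 cells; signal reports phosphorylation of biotinylated GST-cJun 1-79 at Ser73 with 10 µM ATP; % is set by controls: 0 for no effect and ±100 for the full control effect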); details: JNK3 lysate, c-Jun phosphorylation; series mostly up to 57.1 µM
In short: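 qHTS titrations with 15 min compound pre-incubation before adding ATP (10 uM final). Read-out: AlphaScreen of Ser73-phosphorylated biotin-GST-cJun using HepG2 lysate JNK3 activated by IL-1β and TNFα.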

[9] = target: Cytochrome P450 2C9 (Homo sapiens) (UniProt P11712); assay: qHTS Assay for Inhibitors and Substrates of Cytochrome P450 2C9 (AID 883); details: recombinant CYP2C9, luciferin-H luminescence, 60 min; series mostly up to 57.1 µM; note: potency is the fitted concentration of half-maximal effect; nearly all actives have a fitted effect of over 60% in size
In short: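 Inhibition of CYP2C9 is scored as loss of luminescence, with 57uM sulphaphenazole defining 100% inhibition. Substrate Luciferin-H is used at 100uM, equal to its KM; enzyme at 10nM in 25mM KPO4, 60 min at 37C with NADPH regeneration.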

[10] = target: Cytochrome P450 3A4 (Homo sapiens) (UniProt P08684); assay: qHTS Assay for Inhibitors and Substrates of Cytochrome P450 3A4 (AID 884); details: recombinant CYP3A4, Luciferin-PPXE luminescence; series mostly up to 57.1 µM; note: potency is the fitted concentration of half-maximal effect; nearly all actives have a fitted effect of over 50% in size
In short: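 Luminescent readout of luciferin produced by CYP3A4 (20 nM) dealkylation of Luciferin-PPXE, 25 uM (its KM). NADPH-driven reaction ran 60 min at RT after 10 min compound preincubation; data scaled to 57 uM ketoconazole as 100% inhibition.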

[11] = target: Cytochrome P450 3A4 (Homo sapiens) (UniProt P08684); assay: qHTS Assay for Activators of Cytochrome P450 3A4 (AID 885); details: recombinant CYP3A4, Luciferin-PPXE luminescence, 60 min; series mostly up to 57.1 µM; note: nearly all actives have a fitted effect of over 65% in size
In short: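 Using 20nM recombinant human CYP3A4 in potassium phosphate (200mM), substrate Luciferin-PPXE at 25uM, luminescent luciferin detection followed a 60-min RT NADPH reaction; data scaled to 57 uM ketoconazole.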

[12] = target: Cytochrome P450 2C19 (Homo sapiens) (UniProt P33261); assay: qHTS Assay for Inhibitors and Substrates of Cytochrome P450 2C19 (AID 899); details: recombinant CYP2C19, luciferin-H EGE luminescence; series mostly up to 57.1 µM; note: potency is the fitted concentration of half-maximal effect; nearly all actives have a fitted effect of over 60% in size
In short: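 5nM enzyme + 10uM Luciferin-H EGE (=KM), 50mM KPO4; cpd pin-transferred, 10 min 37C; NADPH regen, 60 min 37C; stopped w/ luciferin detection reagent, 20 min; luminescence. Normalized to 57uM ketoconazole (AC100).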

[13] = target: Dual specificity protein kinase CLK4 (Homo sapiens) (UniProt Q9HAZ1); assay: qHTS Assay for Inhibitors of CDC-like Kinase 4 (Kinase-Glo Assay) (AID 1770); details: recombinant Clk4, Kinase-Glo ATP depletion luminescence; series mostly up to 66.7 µM; note: nearly all actives have a fitted effect of over 65% in size; note: potency is the fitted concentration of half-maximal effect
In short: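 Recombinant human Clk4 (25 nM) phosphorylated RS repeat peptide (100 uM) with 1 uM ATP in Tris pH 7.5/MgCl2/EGTA/DTT/Triton buffer for 4.5 h at room temperature. Residual ATP was quantified by Kinase-Glo luciferase luminescence.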

[14] = target: Dual specificity protein kinase CLK4 (Homo sapiens) (UniProt Q9HAZ1); assay: qHTS Assay for Inhibitors of CDC-like Kinase 4 (ADP-Glo Assay) (AID 1771); details: recombinant CLK4, ADP-Glo luminescence; series mostly up to 80 µM; note: nearly all actives have a fitted effect of over 70% in size; note: potency is the fitted concentration of half-maximal effect
In short: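 Compounds are pin-transferred onto substrate mix (100 uM RS peptide, 1 uM ATP), then 25 nM Clk4 is added. After 1 hr at room temperature, ADP-Glo reagent runs 45 min, detection reagent 30 min, then luminescence is read.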

[15] = target: Dual specificity protein kinase CLK4 (Homo sapiens) (UniProt Q9HAZ1); assay: qHTS Assay for Inhibitors of CDC-like Kinase 4 (ADP-FP Assay) (AID 1795); details: Transcreener ADP fluorescence polarization; series mostly up to 50 µM; note: nearly all actives have a fitted effect of over 60% in size; note: potency is the fitted concentration of half-maximal effect
In short: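 Recombinant human Clk4 (6.25 nM) phosphorylated RS repeat peptide (100 uM) with 1 uM ATP in Tris pH 7.5/MgCl2/EGTA/DTT/Triton buffer for one hour. ADP was quantified by Transcreener competitive fluorescence polarization against an ADP calibration curve.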

[16] = target: Ubiquitin carboxyl-terminal hydrolase 1 (Homo sapiens) (UniProt O94782); assay: Inhibitors of USP1/UAF1: Pilot qHTS (AID 504865); details: purified USP1/UAF1, Ub-rhodamine cleavage fluorescence; series mostly up to 54.9 µM;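 note: rhodamine fluorescence freed from ubiquitin-rhodamine substrate followed over time; top concentration of the series differs between compounds; % is set by controls: 0 for no effect and ±100 for the full control effect; nearly all actives have a fitted effect of over 35% in size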
In short: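 USP1/UAF1 complex (1nM) preincubated with compound 15 min at room temperature, then Ub-Rho substrate (150nM final) added. Fluorescence read kinetically at 480/540 nm, 6 reads every 60 seconds. Buffer: 50mM HEPES pH 7.8, 0.5mM EDTA, 0.1 mg/ml BSA, 1mM TCEP, 0.01% Tween-20.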

[17] = Primary qHTS for small molecule stabilizers of the endoplasmic reticulum resident proteome: Secreted ER Calcium Modulated Protein (SERCaMP) assay (AID 1508630); details: SH-SY5Y GLuc-SERCaMP (Gaussia luciferase released on ER calcium loss) secretion, thapsigargin, luminescence; series mostly up to 38.4 µM; note: % is set by controls: 0 for no effect and ±100 for the full control effect
In short: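 The SH-SY5Y reporter protocol was run at 3 concentrations up to 38.3 uM (primary) or 11 concentrations (follow-up): 16 h compound, 100 nM thapsigargin for 4 h, then extracellular luciferase luminescence.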

[18] = target: 3',5'-cyclic-AMP phosphodiesterase 4B (Homo sapiens) (UniProt Q07343); assay: qHTS Assay for Inhibitors of PDE-IV (AID 607; active = well fitted activation curve with a large enough effect in the main read-out, with a control signal flat, not every such curve was filed as active; note: potency is the fitted concentration of half-maximal effect); details: HEK293 ACTOne CNG channel cells, membrane potential fluorescence; series mostly up to 22.9 µM
In short: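 Live HEK293 cells with a modified cyclic nucleotide-gated (CNG) channel report intracellular cAMP via membrane-potential dye fluorescence (ex 535/em 590 nm). Endogenous PDE-IV was targeted. Compounds were tested at up to 22.9 uM final; RO 20-1724 100 uM served as control.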

Chain of Cytochrome P450 2C19 (Homo sapiens) (P33261 whole entry, looked up): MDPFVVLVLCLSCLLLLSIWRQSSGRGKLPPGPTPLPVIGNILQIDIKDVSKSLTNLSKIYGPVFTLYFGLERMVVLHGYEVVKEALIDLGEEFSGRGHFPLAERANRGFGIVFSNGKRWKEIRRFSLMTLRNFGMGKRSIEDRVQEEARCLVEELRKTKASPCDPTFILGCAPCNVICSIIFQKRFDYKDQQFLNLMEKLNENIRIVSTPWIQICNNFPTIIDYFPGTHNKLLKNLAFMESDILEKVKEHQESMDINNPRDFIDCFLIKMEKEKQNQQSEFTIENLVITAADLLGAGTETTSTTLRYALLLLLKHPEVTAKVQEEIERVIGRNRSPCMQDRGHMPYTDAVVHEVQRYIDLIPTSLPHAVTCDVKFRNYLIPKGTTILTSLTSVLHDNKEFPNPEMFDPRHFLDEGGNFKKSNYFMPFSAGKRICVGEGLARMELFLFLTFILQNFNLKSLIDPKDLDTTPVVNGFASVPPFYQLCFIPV
Chain of Ubiquitin carboxyl-terminal hydrolase 1 (Homo sapiens) (O94782 whole entry, looked up): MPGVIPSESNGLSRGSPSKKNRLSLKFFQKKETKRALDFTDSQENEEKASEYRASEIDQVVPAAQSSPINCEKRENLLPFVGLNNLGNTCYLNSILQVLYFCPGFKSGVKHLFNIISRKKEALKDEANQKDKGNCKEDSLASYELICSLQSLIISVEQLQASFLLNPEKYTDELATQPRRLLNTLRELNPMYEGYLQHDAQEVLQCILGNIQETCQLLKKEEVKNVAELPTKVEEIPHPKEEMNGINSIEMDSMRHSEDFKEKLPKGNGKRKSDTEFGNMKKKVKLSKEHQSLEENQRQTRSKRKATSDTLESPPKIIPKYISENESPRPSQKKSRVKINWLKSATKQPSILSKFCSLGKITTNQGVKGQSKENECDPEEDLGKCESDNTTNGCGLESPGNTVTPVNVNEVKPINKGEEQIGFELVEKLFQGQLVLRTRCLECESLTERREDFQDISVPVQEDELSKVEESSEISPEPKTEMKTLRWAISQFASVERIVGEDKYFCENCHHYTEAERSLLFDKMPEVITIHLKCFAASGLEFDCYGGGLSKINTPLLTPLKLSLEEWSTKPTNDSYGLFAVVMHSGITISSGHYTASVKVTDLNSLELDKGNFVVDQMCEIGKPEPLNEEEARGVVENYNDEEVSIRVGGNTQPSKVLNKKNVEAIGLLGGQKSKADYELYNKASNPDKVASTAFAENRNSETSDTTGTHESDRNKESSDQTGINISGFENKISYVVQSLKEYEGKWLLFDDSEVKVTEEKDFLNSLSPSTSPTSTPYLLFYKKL
Chain of Lysosomal acid glucosylceramidase (Homo sapiens) (P04062 whole entry, looked up): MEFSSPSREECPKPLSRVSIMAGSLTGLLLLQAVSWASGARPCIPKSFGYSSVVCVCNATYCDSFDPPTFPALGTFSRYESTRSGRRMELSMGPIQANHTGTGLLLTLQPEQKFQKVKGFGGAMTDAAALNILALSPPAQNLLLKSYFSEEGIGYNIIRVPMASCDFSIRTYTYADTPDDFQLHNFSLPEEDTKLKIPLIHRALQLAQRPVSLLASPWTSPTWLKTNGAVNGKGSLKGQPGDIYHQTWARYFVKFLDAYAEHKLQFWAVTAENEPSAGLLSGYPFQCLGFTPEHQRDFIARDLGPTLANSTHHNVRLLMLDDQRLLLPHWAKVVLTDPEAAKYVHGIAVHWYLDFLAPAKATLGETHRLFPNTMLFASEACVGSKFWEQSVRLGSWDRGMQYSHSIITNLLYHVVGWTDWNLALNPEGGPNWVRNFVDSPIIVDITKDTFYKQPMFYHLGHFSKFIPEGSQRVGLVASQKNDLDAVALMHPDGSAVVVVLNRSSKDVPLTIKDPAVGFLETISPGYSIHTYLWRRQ
Chain of 3',5'-cyclic-AMP phosphodiesterase 4B (Homo sapiens) (Q07343 whole entry, looked up): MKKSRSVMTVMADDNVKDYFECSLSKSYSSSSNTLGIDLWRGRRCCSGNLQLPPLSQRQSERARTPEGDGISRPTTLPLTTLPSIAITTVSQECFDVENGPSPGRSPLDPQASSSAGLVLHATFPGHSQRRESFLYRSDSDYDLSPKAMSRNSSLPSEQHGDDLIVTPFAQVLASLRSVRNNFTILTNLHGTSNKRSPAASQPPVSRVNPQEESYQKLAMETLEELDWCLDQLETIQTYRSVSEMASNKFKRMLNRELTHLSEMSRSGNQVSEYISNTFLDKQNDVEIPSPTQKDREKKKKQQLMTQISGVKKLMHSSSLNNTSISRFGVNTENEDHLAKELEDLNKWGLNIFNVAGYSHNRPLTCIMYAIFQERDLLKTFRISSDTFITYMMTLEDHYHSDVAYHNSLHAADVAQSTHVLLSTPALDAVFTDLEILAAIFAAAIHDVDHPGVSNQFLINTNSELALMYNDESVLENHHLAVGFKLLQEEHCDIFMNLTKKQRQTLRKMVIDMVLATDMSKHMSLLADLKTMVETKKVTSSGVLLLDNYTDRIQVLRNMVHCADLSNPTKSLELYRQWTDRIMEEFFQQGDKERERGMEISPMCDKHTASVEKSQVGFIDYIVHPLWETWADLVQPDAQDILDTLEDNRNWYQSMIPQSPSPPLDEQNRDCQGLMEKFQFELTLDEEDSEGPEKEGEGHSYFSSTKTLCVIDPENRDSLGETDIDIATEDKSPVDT
Chain of Cytochrome P450 3A4 (Homo sapiens) (P08684 whole entry, looked up): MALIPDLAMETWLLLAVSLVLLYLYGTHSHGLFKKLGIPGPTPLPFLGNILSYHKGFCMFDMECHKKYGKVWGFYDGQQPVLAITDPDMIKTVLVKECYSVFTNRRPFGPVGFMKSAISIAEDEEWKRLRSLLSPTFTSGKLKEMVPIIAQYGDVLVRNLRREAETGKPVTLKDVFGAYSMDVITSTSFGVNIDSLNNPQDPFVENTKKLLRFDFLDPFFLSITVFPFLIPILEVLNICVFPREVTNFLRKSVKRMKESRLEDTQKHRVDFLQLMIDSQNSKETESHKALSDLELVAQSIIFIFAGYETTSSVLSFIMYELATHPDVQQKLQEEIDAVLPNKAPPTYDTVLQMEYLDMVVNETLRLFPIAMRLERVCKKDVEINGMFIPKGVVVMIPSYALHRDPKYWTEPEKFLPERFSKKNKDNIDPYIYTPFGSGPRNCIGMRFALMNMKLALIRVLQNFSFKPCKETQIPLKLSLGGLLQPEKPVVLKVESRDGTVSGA
Chain of Dual specificity protein kinase CLK4 (Homo sapiens) (Q9HAZ1 whole entry, looked up): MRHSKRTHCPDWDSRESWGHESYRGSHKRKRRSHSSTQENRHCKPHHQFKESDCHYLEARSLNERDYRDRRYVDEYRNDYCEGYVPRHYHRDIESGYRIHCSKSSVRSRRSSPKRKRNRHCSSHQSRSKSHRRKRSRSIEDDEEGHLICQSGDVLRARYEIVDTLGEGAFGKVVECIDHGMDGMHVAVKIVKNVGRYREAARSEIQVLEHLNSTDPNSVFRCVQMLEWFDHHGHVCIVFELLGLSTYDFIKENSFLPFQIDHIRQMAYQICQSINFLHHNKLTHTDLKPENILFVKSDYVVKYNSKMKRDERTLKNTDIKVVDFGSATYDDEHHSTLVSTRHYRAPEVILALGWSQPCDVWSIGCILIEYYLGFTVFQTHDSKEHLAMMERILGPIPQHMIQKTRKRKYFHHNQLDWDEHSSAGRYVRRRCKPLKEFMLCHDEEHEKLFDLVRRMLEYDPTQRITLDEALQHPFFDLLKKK
Chain of Glucocorticoid receptor (Homo sapiens) (P04150 whole entry, looked up, the tested form may be a part): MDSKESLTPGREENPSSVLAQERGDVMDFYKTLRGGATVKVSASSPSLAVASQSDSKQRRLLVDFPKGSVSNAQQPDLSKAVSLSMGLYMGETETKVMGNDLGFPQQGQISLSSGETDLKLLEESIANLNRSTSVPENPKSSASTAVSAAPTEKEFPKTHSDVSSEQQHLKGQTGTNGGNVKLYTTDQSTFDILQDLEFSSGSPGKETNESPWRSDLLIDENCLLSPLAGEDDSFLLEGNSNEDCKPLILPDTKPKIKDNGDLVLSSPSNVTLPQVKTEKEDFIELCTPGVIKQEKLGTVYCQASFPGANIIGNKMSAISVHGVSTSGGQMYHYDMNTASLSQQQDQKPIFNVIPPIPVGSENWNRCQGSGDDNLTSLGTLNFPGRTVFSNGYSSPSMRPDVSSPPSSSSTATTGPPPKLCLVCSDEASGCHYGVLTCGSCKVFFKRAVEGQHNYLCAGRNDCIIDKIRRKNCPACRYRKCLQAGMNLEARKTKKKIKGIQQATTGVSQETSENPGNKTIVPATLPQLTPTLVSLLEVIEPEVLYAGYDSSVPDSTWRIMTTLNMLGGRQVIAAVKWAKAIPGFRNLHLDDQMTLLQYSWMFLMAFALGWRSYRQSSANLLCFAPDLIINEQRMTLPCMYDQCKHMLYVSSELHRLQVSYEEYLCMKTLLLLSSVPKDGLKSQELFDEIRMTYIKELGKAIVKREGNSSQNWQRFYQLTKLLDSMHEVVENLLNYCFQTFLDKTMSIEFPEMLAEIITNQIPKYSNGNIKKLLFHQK
Chain of Cytochrome P450 1A2 (Homo sapiens) (P05177 whole entry, looked up): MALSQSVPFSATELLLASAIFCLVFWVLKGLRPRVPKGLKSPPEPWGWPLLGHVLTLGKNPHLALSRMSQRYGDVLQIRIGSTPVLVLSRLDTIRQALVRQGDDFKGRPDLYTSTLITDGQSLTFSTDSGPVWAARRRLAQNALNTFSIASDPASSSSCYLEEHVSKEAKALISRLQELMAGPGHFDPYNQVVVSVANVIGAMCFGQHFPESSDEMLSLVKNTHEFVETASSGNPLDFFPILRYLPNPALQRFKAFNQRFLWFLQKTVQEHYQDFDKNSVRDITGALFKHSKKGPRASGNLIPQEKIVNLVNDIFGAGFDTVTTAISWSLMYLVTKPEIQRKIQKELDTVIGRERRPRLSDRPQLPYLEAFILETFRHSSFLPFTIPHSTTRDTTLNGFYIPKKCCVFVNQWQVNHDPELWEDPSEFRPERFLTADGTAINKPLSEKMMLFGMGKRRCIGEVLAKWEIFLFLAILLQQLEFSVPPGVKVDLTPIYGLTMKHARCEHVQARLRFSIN

COc1cccc(Cn2c(=O)c(-c3cccs3)nc3cncnc32)c1
active: Potency [3] 5.01 µM | Potency [9] 2.51 µM | Potency [10] 5.01 µM | Potency [12] 5.01 µM
inactive: Potency [1] > 11.4 µM | activity change, negative = inhibition [2] -13.8% | activity change, negative = inhibition [4] -4.4% | activity, negative = inhibition [5] 0.799% | Potency [6] > 9.22 µM | Potency [7] > 46 µM | Potency [8] | Potency [11] | Potency [13] | Potency [14] | Potency [15] | Potency [16] | outcome [17]

COc1ccccc1CCn1c(=O)c(-c2cccc(Cl)c2)nc2cncnc21
inactive: Potency [1] > 11.4 µM | activity change, negative = inhibition [2] -3.94% | activity change, negative = inhibition [4] -27.9% | activity, negative = inhibition [5] -13% | Potency [6] > 9.22 µM | Potency [7] > 46 µM | Potency [8] | Potency [11] | Potency [13] | Potency [14] | Potency [15] | Potency [16] | outcome [17]
active: Potency [3] 0.316 µM | Potency [10] 6.31 µM | Potency [12] 0.251 µM

CCNc1ncc2nc(-c3cn(C)c4ccccc34)c(=O)n(Cc3cccs3)c2n1
inactive: Potency [1] > 11.4 µM | activity change, negative = inhibition [2] -13.1% | activity change, negative = inhibition [4] 8.06% | activity, negative = inhibition [5] 23.5% | Potency [6] > 9.22 µM | Potency [7] > 46 µM | Potency [8] | Potency [18] | Potency [13] | Potency [14] | Potency [15] | outcome [17]
active: Potency [3] 6.31 µM

COc1ccc(-n2c(=O)c(-c3ccccc3)nc3cnc(N4CCOCC4)nc32)cc1
active: Potency [3] 15.8 µM
inactive: Potency [1] > 11.4 µM | activity change, negative = inhibition [2] 5.32% | activity change, negative = inhibition [4] 6.27% | activity, negative = inhibition [5] 6.26% | Potency [6] > 9.22 µM | Potency [7] > 46 µM | Potency [8] | Potency [18] | Potency [13] | Potency [14] | Potency [15] | Potency [16] | outcome [17]

O=c1cnc2cnc(Nc3ccccc3)nc2n1CCc1ccccc1
active: Potency [3] 3.16 µM | Potency [18] 2.51 µM | Potency [12] 2 µM | Potency [13] 0.199 µM | Potency [14] 0.316 µM | Potency [15] 0.0891 µM
inactive: Potency [1] > 11.4 µM | activity change, negative = inhibition [2] -13.5% | activity change, negative = inhibition [4] 9.72% | activity, negative = inhibition [5] -12.1% | Potency [6] > 9.22 µM | Potency [7] > 46 µM | Potency [8] | Potency [16] | outcome [17]

COc1cccc(Cn2c(=O)cnc3cnc(OCc4ccccc4)nc32)c1
active: Potency [3] 12.6 µM
inactive: Potency [1] > 11.4 µM | activity change, negative = inhibition [2] -24.3% | activity change, negative = inhibition [4] -4.5% | activity, negative = inhibition [5] -13.2% | Potency [6] > 9.22 µM | Potency [7] > 46 µM | Potency [8] | Potency [11] | Potency [13] | Potency [14] | Potency [15] | Potency [16] | outcome [17]
